# Data published in the supplement of paper PMC8728848.
# Only a selection was taken, and the strongest signals are over-represented in it overall.
# Legend:
# Assay in all cases: glycan array binding signal (z-score within array); higher = stronger binding
# Conditions in all cases: glycan notation: IUPAC condensed, linker removed
# [1] = molecular target: Fuc(a1-2)Gal(b1-3)GalNAc(b1-3)Gal
# Procedure, shortened: (§1)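 From the Consortium for Functional Glycomics database, 3228 arrays were curated, keeping only those whose protein sequence was available. Binding is given as a within-array Z-score averaged across arrays sharing a protein sequence and across linkers. Negative Z-scores can be read as non-binding.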
# [2] = molecular target: Fuc(a1-2)Gal(b1-3)[Fuc(a1-4)]GlcNAc(b1-3)[Fuc(a1-3)[Gal(b1-4)]GlcNAc(b1-6)]Gal(b1-4)Glc
# Procedure, shortened: as §1
# [3] = molecular target: Fuc(a1-2)[GalNAc(a1-3)]Gal(b1-3)GalNAc(b1-3)Gal(a1-4)Gal(b1-4)Glc
# Procedure, shortened: as §1
# [4] = molecular target: Fuc(a1-2)[GalNAc(a1-3)]Gal(b1-4)[Fuc(a1-3)]GlcNAc
# Procedure, shortened: as §1
# [5] = molecular target: Fuc(a1-3)[Gal(b1-4)]Glc6S
# Procedure, shortened: as §1
# [6] = molecular target: Fuc(a1-3)[Gal(b1-4)]GlcNAc(b1-6)GalNAc
# Procedure, shortened: as §1
# [7] = molecular target: Gal(a1-3)Gal(b1-3)GlcNAc(b1-6)GalNAc
# Procedure, shortened: as §1
# [8] = molecular target: Gal(a1-3)Gal(b1-4)GlcNAc
# Procedure, shortened: as §1
# [9] = molecular target: Gal(a1-3)Gal(b1-4)[Fuc(a1-3)]GlcNAc
# Procedure, shortened: as §1
# [10] = molecular target: Gal(a1-3)GalNAc
# Procedure, shortened: as §1
# [11] = molecular target: Gal(a1-3)[Gal(a1-4)]Gal(b1-4)GlcNAc
# Procedure, shortened: as §1
# [12] = molecular target: Gal(a1-4)Gal(b1-4)Glc
# Procedure, shortened: as §1
# [13] = molecular target: Gal(b1-3)Gal
# Procedure, shortened: as §1
# [14] = molecular target: Gal(b1-3)GalNAc(b1-3)Gal
# Procedure, shortened: as §1
# [15] = molecular target: Gal(b1-3)GalNAc(b1-4)Gal(b1-4)Glc
# Procedure, shortened: as §1
# [16] = molecular target: Gal(b1-3)GlcNAc(b1-2)Man(a1-3)[Gal(b1-3)GlcNAc(b1-2)Man(a1-6)]Man(b1-4)GlcNAc(b1-4)[Fuc(a1-6)]GlcNAc
# Procedure, shortened: as §1
# [17] = molecular target: Gal(b1-3)[GlcNAc(b1-6)]GalNAc
# Procedure, shortened: as §1
# [18] = molecular target: Gal(b1-4)GlcNAc
# Procedure, shortened: as §1
# [19] = molecular target: Gal(b1-4)GlcNAc(b1-2)Man(a1-3)[Gal(b1-4)GlcNAc(b1-2)Man(a1-6)][Gal(b1-4)GlcNAc(b1-4)]Man(b1-4)GlcNAc(b1-4)[Fuc(a1-6)]GlcNAc
# Procedure, shortened: as §1
# [20] = molecular target: Gal(b1-4)GlcNAc(b1-2)Man(a1-6)Man(b1-4)GlcNAc(b1-4)GlcNAc
# Procedure, shortened: as §1
# [21] = molecular target: Gal(b1-4)GlcNAc(b1-2)[Gal(b1-4)GlcNAc(b1-6)]Man(a1-6)[GlcNAc(b1-4)][Gal(b1-4)GlcNAc(b1-2)Man(a1-3)]Man(b1-4)GlcNAc(b1-4)GlcNAc
# Procedure, shortened: as §1
# [22] = molecular target: Gal(b1-4)GlcNAc(b1-3)Gal(b1-4)GlcNAc(b1-3)Gal(b1-4)GlcNAc(b1-2)[Gal(b1-4)GlcNAc(b1-3)Gal(b1-4)GlcNAc(b1-3)Gal(b1-4)GlcNAc(b1-6)]Man(a1-6)[Gal(b1-4)GlcNAc(b1-3)Gal(b1-4)GlcNAc(b1-3)Gal(b1-4)GlcNAc(b1-2)Man(a1-3)]Man(b1-4)GlcNAc(b1-4)[Fuc(a1-6)]GlcNAc
# Procedure, shortened: as §1
# [23] = molecular target: Gal(b1-4)GlcNAc(b1-3)[GlcNAc(b1-6)]Gal(b1-4)GlcNAc
# Procedure, shortened: as §1
# [24] = molecular target: Gal3S(b1-3)GalNAc
# Procedure, shortened: as §1
# [25] = molecular target: Gal3S(b1-4)[Fuc(a1-3)]Glc6S
# Procedure, shortened: as §1
# [26] = molecular target: Gal4S6S(b1-4)GlcNAc
# Procedure, shortened: as §1
# [27] = molecular target: GalNAc(b1-3)Gal
# Procedure, shortened: as §1
# [28] = molecular target: GalNAc(b1-4)GlcNAc
# Procedure, shortened: as §1
# [29] = molecular target: GalNAc(b1-4)GlcNAc(b1-2)Man(a1-3)[GalNAc(b1-4)GlcNAc(b1-2)Man(a1-6)]Man(b1-4)GlcNAc(b1-4)GlcNAc
# Procedure, shortened: as §1
binder,measurement,setting,value
HFR-3 (Triticum aestivum) (protein) MKGLLLCALALAFAAVTTHAQLQSCPTRCGKQADGMECPNNLCCSKDGYCGLGVDYCSAGAGCQSGACYDNKICGAQANGTLCRNNHCCSSGGRCGYGREYCSNGCQGGPCWADLKCGHLDNGKLCPNNLCCSQYGYCGLGPEFCGTGCQNGACSTDKPCGNKANGAPCTNNYCCSQYGSCGLGKDYCGTGCQNGACN,glycan array binding signal (z-score),[1],-0.52
same,glycan array binding signal (z-score),[2],-0.893
same,glycan array binding signal (z-score),[3],-1.32
same,glycan array binding signal (z-score),[4],-0.585
same,glycan array binding signal (z-score),[5],-1.23
same,glycan array binding signal (z-score),[6],-1.31
same,glycan array binding signal (z-score),[7],-0.577
same,glycan array binding signal (z-score),[8],0.079
same,glycan array binding signal (z-score),[9],-0.409
same,glycan array binding signal (z-score),[10],2.1
same,glycan array binding signal (z-score),[11],1.2
same,glycan array binding signal (z-score),[12],2.12
same,glycan array binding signal (z-score),[13],-0.289
same,glycan array binding signal (z-score),[14],-0.312
same,glycan array binding signal (z-score),[15],2.24
same,glycan array binding signal (z-score),[16],0.089
same,glycan array binding signal (z-score),[17],-0.111
same,glycan array binding signal (z-score),[18],-0.853
same,glycan array binding signal (z-score),[19],-0.212
same,glycan array binding signal (z-score),[20],-0.488
same,glycan array binding signal (z-score),[21],1.51
same,glycan array binding signal (z-score),[22],2.51
same,glycan array binding signal (z-score),[23],-0.381
same,glycan array binding signal (z-score),[24],1.67
same,glycan array binding signal (z-score),[25],6.1
same,glycan array binding signal (z-score),[26],0.828
same,glycan array binding signal (z-score),[27],1.25
same,glycan array binding signal (z-score),[28],2.48
same,glycan array binding signal (z-score),[29],0.738
